Source: PubChem BioAssay AID2289 (National Center for Advancing Translational Sciences (NCATS), 2010)
About 3,300 (0.97%) of roughly 340,000 compounds were called active. Another 9% or so got no clear call; they are omitted. The call rests on the fitted dose curve; in most records, active means well fitted inhibition curve with a large enough effect; inconclusive means small, poorly fitted or top-dose-only effect, or effect the other way; inactive means flat fitted curve, though single readings scatter. Some of the results follow.

Assay: qHTS Assay for Modulators of miRNAs and/or Inhibitors of miR-21; further: nearly all actives have a fitted effect of over 55% in size
Conditions: HeLa miR-21-FLuc reporter, luciferase luminescence, 48 h; actives lower the signal
Excerpt: MLSCN Grant: 1 R21 NS059478-01 Assay Provider: Qihong Huang, The Wistar Institute NCGC Assay Overview: MicroRNAs (miRNAs) are endogenously encoded small (~20-25 nucleotides), nonprotein-coding RNAs that are involved in post-transcriptional repression of target messenger RNAs (mRNAs) (Le and Hannon, 2004). Estimated to be involved in the regulation of 30% of all protein-coding mRNAs (Filipowicz et al., 2008), miRNAs play a significant role in many biological processes including cellular differentiation and tissue development (Ghildiyal and Zamore, 2009).
NCGC Assay Protocol Summary: Reagents: HeLa cells stably expressing firefly luciferase (FLuc) under the control of a CMV promoter (upstream) and a miR-21 binding sequence directly downstream of the gene. These cells endogenously express miR-21. Control compounds used were compound C3 (provided by collaborator), N6-phenyladenosine (MP Biomedicals, 0215379625), and DMSO. Assay Summary: 6uL of HeLa miR-21-FLuc cells in assay buffer (DMEM, Invitrogen #21063-029; 10% FBS, HyClone #SH30071.03) were dispensed at 2000cells/well (3.3 x 10^5 cells/mL) into Greiner solid-white TC-treated 1536-well plates using a Multidrop Combi (Thermo Fisher Scientific). Plates were incubated for one hour at 37 degree Celsius, 95% humidity, 5% CO2. These assay plates were then treated with 23nL of compound or DMSO using a Kalypsys pin tool, which allows for delivery of a 24-point titration of each compound to the assay plate, with a final compound concentration ranging from approximately 40uM to 5pM. Assay plates were then incubated for 48 hours. After incubation, plates were allowed to come to RT for one hour prior to delivery of 3uL of 3X luciferase detection reagent. After a 15 minute incubation to allow for cell lysis, luciferase activity was measured using a ViewLux CCD imager (PerkinElmer), with an average exposure time of 2-12 seconds. Keywords: NIH Roadmap, MLPCN, MLSMR, qHTS, miR-21, microRNA, firefly luciferase, FLuc.
Potency means the concentration at half of the fitted maximal effect.

Question: With O=C(NCC(c1cccnc1)N1CCOCC1)Oc1ccccc1 (stereo not given) as the molecule, how does the Potency read?
Answer: The Potency was 16.5 µM (active).

Question: For Cc1nc(Cl)sc1C(=O)Nc1ccc2ccccc2c1, which Potency is on record?
Answer: The Potency was 5.85 µM (active).

Question: With O=C(Oc1ccc2cc(Br)ccc2c1)N1CCCCCC1 as the molecule, how does the Potency read?
Answer: The Potency was 4.14 µM (active).

Question: For Cc1cnn(-c2cc(Oc3ccccc3)ncn2)c1, which Potency is on record?
Answer: The Potency was 16.5 µM (active).

Question: For BrCC1C[n+]2c(SCc3ccccc3)nc3sc4c(c3c2O1)CCCC4 (stereo not given), which Potency is on record?
Answer: The Potency was 16.5 µM (active).

Question: For COc1ccc(CNC(=O)c2ccc(C(C)C)cc2)cc1, which Potency is on record?
Answer: Its Potency is 3.29 µM (active).

Question: For Cc1ccc(-c2nn(Cc3ccccc3)cc2C=O)cc1, which Potency is on record?
Answer: The Potency was 6.56 µM (active).

Question: For O=c1oc2ccccc2n1CCCOc1ccccc1, which Potency is on record?
Answer: Its Potency is 13.1 µM (active).

Question: For O=C(NNc1c(F)c(F)cc(F)c1F)c1cc2ccccc2oc1=O, which Potency is on record?
Answer: The Potency was 8.26 µM (active).

Question: For COc1ccc(-c2cc(=NCC(=O)O)c3ccccc3o2)cc1, which Potency is on record?
Answer: The Potency was 3.69 µM (active).

Question: For Cc1cccc(OCCn2c(=O)oc3ccc(C)cc32)c1, which Potency is on record?
Answer: The Potency was 14.7 µM (active).

Question: Which Potency does the source give for Nc1nc(SCc2ccc(Cl)cc2Cl)n[nH]1 here?
Answer: The Potency was 14.7 µM (active).

Question: Which Potency does the source give for Cn1nnc2cc(NC(=O)Nc3cccc(Cl)c3)ccc21 here?
Answer: The Potency was 1.47 µM (active).

Question: Which Potency does the source give for Cc1cc(C(=O)Nc2ccccc2)nn1C(C)(C)C here?
Answer: Its Potency is 2.07 µM (active).

Question: Which Potency does the source give for c1ccc(CN2CCc3nc4ccccc4cc3C2)cc1 here?
Answer: Its Potency is 14.7 µM (active).

Question: Which Potency does the source give for Cc1ccc(NN=C2C(=O)OC(C)(C)OC2=O)c(C)c1 here?
Answer: Its Potency is 11.7 µM (active).

Question: Which Potency does the source give for CC(=O)Nc1ccccc1C(=O)OCC(=O)c1ccccc1Cl here?
Answer: The Potency was 14.7 µM (active).

Question: For CC(C)(C)n1cc(C(=O)c2ccc3ccccc3c2O)cn1, which Potency is on record?
Answer: The Potency was 0.233 µM (active).

Question: With CN(C)C(=O)Oc1ccc2c(c1)O/C(=C\c1ccccc1)C2=O as the molecule, how does the Potency read?
Answer: Its Potency is 4.65 µM (active).

Question: For COC(=O)C(O)(c1ccc(NC(=O)NC2CCCCC2)cc1)C(F)(F)F (stereo not given), which Potency is on record?
Answer: The Potency was 8.26 µM (active).

Question: With Cc1nc2ccc(NC(=O)C3COc4ccccc4O3)cc2s1 (stereo not given) as the molecule, how does the Potency read?
Answer: Its Potency is 7.36 µM (active).

Question: For O=c1c2ccccc2nc(Cc2ccccc2)n1-c1ccccc1, which Potency is on record?
Answer: The Potency was 5.85 µM (active).

Question: Which Potency does the source give for CCCCn1c(O)c(/C(C)=N/NC(=O)Nc2ccccc2)c(=O)[nH]c1=O here?
Answer: Its Potency is 11.7 µM (active).

Question: For c1ccc2c(CN3CCCCCC3)c[nH]c2c1, which Potency is on record?
Answer: Its Potency is 2.93 µM (active).

Question: With COc1ccc(CCN2CCCC(CN(C)C(=O)c3cc(C)oc3C)C2)cc1 (stereo not given) as the molecule, how does the Potency read?
Answer: The Potency was 4.65 µM (active).

Question: Which Potency does the source give for O=c1cc(-c2ccc(O)c(O)c2)oc2cc(O)cc(O)c12 here?
Answer: Its Potency is 3.29 µM (active).

Question: Which Potency does the source give for COc1ccccc1N=Nc1c(O)[nH]c(=S)[nH]c1=O here?
Answer: Its Potency is 13.1 µM (active).

Question: With Cc1ccc(-c2cc(NC(=O)c3ccccc3)on2)cc1 as the molecule, how does the Potency read?
Answer: The Potency was 2.93 µM (active).

Question: With CCN(CC)c1ccc(/C=C2\C(=O)NC(=S)N(C)C2=O)o1 as the molecule, how does the Potency read?
Answer: Its Potency is 1.31 µM (active).

Question: For O=c1c2ccccc2[nH]c(=S)n1-c1ccc2c(c1)OCCO2, which Potency is on record?
Answer: Its Potency is 7.36 µM (active).

Question: Which Potency does the source give for Cc1ccc(NC(=O)O/N=C/c2cccc([N+](=O)[O-])c2)cc1 here?
Answer: Its Potency is 16.5 µM (active).

Question: For CC1CCc2c(sc3nc(CSc4n[nH]c(N)n4)[nH]c(=O)c23)C1 (stereo not given), which Potency is on record?
Answer: Its Potency is 16.5 µM (active).

Question: With COc1ccc2nc(NC3=NCCN3)sc2c1 as the molecule, how does the Potency read?
Answer: Its Potency is 1.65 µM (active).

Question: With COc1ccc(-c2n[nH]c(=S)n2-c2ccc3c(c2)OCCO3)cc1OC as the molecule, how does the Potency read?
Answer: The Potency was 16.5 µM (active).

Question: With CN1C(=O)/C(=C/c2ccc(N3CCCCCC3)o2)C(=O)NC1=S as the molecule, how does the Potency read?
Answer: Its Potency is 0.826 µM (active).

Question: With Cc1nc2ccc(NC(=O)c3ccc(Cl)s3)cc2s1 as the molecule, how does the Potency read?
Answer: The Potency was 2.93 µM (active).

Question: With CCN(CC)C(=O)Oc1ccc2cc(Br)ccc2c1 as the molecule, how does the Potency read?
Answer: The Potency was 11.7 µM (active).

Question: For c1ccc(-c2nc(N3CCOCC3)s[n+]2-c2ccccc2)cc1, which Potency is on record?
Answer: Its Potency is 13.1 µM (active).

Question: For Cc1ccc(-c2nc(N3CCOCC3)s[n+]2-c2ccccc2)cc1, which Potency is on record?
Answer: The Potency was 5.21 µM (active).

Question: Which Potency does the source give for O=C(CSCc1ccccc1)Nc1ccc2c(c1)OCO2 here?
Answer: Its Potency is 5.21 µM (active).

Question: Which Potency does the source give for O=C(Nc1nc2c(s1)CCCCCC2)Nc1ccc(F)cc1F here?
Answer: The Potency was 0.329 µM (active).

Question: With CCCCN1CC(O)=C(c2nc3ccccc3s2)C1=N as the molecule, how does the Potency read?
Answer: The Potency was 6.56 µM (active).

Question: Which Potency does the source give for Cc1ccnc(SCc2nc3ccccc3s2)n1 here?
Answer: The Potency was 7.36 µM (active).

Question: Which Potency does the source give for O=C(c1cc(-c2cccc(Cl)c2)on1)N1CCOCC1 here?
Answer: The Potency was 8.26 µM (active).

Question: For Cc1cc(C(=O)Nc2ccc3c(c2)OCCO3)nn1C(C)(C)C, which Potency is on record?
Answer: The Potency was 5.85 µM (active).

Question: With CN(CC(=O)N1CCc2ccccc21)S(=O)(=O)c1cccs1 as the molecule, how does the Potency read?
Answer: Its Potency is 5.85 µM (active).

Question: With Cn1cnc2cc(NC(=O)c3ccc(Cl)cc3)ccc21 as the molecule, how does the Potency read?
Answer: The Potency was 1.85 µM (active).

Question: For Cc1cccc(N=Nc2ccc(N(C)C)cc2)c1, which Potency is on record?
Answer: Its Potency is 2.93 µM (active).

Question: For COc1ccc(-c2cc(=NCCC(=O)O)c3cc(C)ccc3o2)cc1, which Potency is on record?
Answer: Its Potency is 0.656 µM (active).

Question: With COc1ccc(NC(=O)CCCn2c(=O)oc3ccccc32)cc1Cl as the molecule, how does the Potency read?
Answer: The Potency was 9.27 µM (active).
